Reference: PubChem BioAssay
For part of these data: Potency and affinity values are given separately. Records with an inconclusive call do not appear. Some of the results follow. Activity calls are given as the source filed them. Unless noted, how the calls were made is not given here.

Experiments:
[1] = cytotoxicity in PAX8-dependent RMG-1 cells, dose response, cell-based, cherry-pick (AID 687029;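 active means signal drop whose fitted half-maximal concentration is at most twice the top valid dose, in every test run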;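 further: cells exposed to compound for 96 hours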)
[2] = cytotoxicity in IOSE-T80 ovarian epithelial cells, dose response, selectivity assay for PAX8 inhibitor project, cell-based, cherry-pick (AID 687032;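 active means fitted half-maximal concentration for viability loss no higher than twice the top valid dose, in every repeat run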;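 further: cells exposed to compound for 96 h before reading; 0% = neutral control wells and -100% = 2 µM mitoxantrone kill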)
[3] = non-specific cell cytotoxicity, dose response, cytotoxicity control for PAX8 inhibitor project, plate reader, dry powder samples (AID 743021)
[4] = IGROV1 ovarian cancer cell cytotoxicity, dose response, PAX8 inhibitor project, plate reader, dry powder samples (AID 743043);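 further: more negative means fewer viable cells or more cytotoxicity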
[5] = IOSE-T80 ovarian epithelial cell cytotoxicity, dose response, cytotoxicity control for PAX8 inhibitor project, plate reader, dry powder samples (AID 743045);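 further: 0% = neutral control median and -100% = positive control median; more negative values mean more cell killing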
[6] = cytotoxicity in OVCAR8 ovarian cancer cells, dose response, PAX8 project, cell-based, plate reader, dry powder samples (AID 743197)
[7] = A2780 ovarian cancer cell cytotoxicity, dose response, cytotoxicity control, plate reader, dry powder samples (AID 743046);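 further: 0% = neutral control wells and -100% = cytotoxic reference compound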
[8] = NIH:OVCAR-3 ovarian cancer cell cytotoxicity, dose response, PAX8 inhibitor project, plate reader, dry powder samples (AID 743044); details: max activity: at 35 µM, stronger effect = lower value unless noted
[9] = A549 cell cytotoxicity, dose response, cytotoxicity control, plate reader, cherry-pick, antagonist series (AID 743412);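 further: 0% = neutral control wells and -100% = positive control wells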
[10] = HepG2 cell cytotoxicity, dose response, cytotoxicity control, plate reader, cherry-pick, antagonist series (AID 743416);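 further: 0% = neutral control wells and -100% = positive control wells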
[11] = DNA binders by acridine orange displacement, dose response, counter-screen for EWS/Fli inhibitor project, biochemical, fluorescence polarization, cherry-pick (AID 720586;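 active means fitted curve reaches a 35% signal fall AC35 below twice the sample's top valid tested dose, actives reach about 48 µM in these data; inactive means the rest, including activity in the rising direction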;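 further: 0% = neutral control median and -100% = 10 µM mitoxantrone control median; lower polarization ratio signals compound binding to DNA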)
[12] = inhibitors of CMV-promoter luciferase reporter, dose response, counter-screen for Pax8 inhibitor project, cell-based, HEK293, luminescence, dry powder (AID 743020;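 active means signal-lowering compounds whose fitted half-maximal concentration is at or below twice the top tested dose in every run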;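 further: HEK293 cells stably expressing the CMV luciferase reporter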)

O=C(Nc1ccccc1)N1C[C@@H]2N[C@H](C1)[C@@H]2c1ccc(/C=C/c2ccccc2)cc1
inactive: outcome [1] | outcome [2] | outcome [3] | outcome [4] | outcome [5] | outcome [6]

C[C@@H]1CN([C@H](C)CO)C(=O)c2cc(NS(=O)(=O)c3ccc(F)cc3)ccc2O[C@@H](C)CCCCO[C@H]1CN(C)Cc1ccc(C(F)(F)F)cc1
inactive: outcome [1] | outcome [2] | outcome [3] | outcome [5] | outcome [7]

C[C@@H]1CN([C@@H](C)CO)S(=O)(=O)c2ccc(C#Cc3ccccc3F)cc2O[C@H]1CN(C)C(=O)c1ccc2c(c1)OCO2
inactive: outcome [1] | outcome [2] | outcome [3] | outcome [5]

C[C@H]1CCCCO[C@@H](CN(C)S(=O)(=O)c2ccccc2)[C@@H](C)CN([C@@H](C)CO)C(=O)c2cc(NC(=O)Nc3ccc(C(F)(F)F)cc3)ccc2O1
inactive: outcome [1] | outcome [2] | outcome [3] | outcome [5] | outcome [7]

C[C@@H]1CN([C@H](C)CO)C(=O)c2cc(NS(=O)(=O)c3cccs3)ccc2O[C@@H](C)CCCCO[C@@H]1CN(C)Cc1ccc(Cl)c(Cl)c1
inactive: outcome [1] | outcome [2] | outcome [3] | outcome [5]

C[C@@H]1CN([C@@H](C)CO)C(=O)Cc2cc(N(C)C)ccc2O[C@H]1CN(C)Cc1ccc(C(=O)Nc2ccccc2N)cc1
inactive: outcome [1] | outcome [2] | outcome [3] | outcome [5] | outcome [7]

C[C@@H]1CN([C@H](C)CO)C(=O)c2cc(NS(=O)(=O)c3ccc(Cl)cc3)ccc2O[C@@H](C)CCCCO[C@@H]1CN(C)CC1CCCCC1
inactive: outcome [1] | outcome [2] | outcome [3] | outcome [5] | outcome [7]

Cc1noc(C)c1S(=O)(=O)Nc1ccc2c(c1)CC(=O)N([C@@H](C)CO)C[C@@H](C)[C@H](CN(C)Cc1ccc(Cl)c(Cl)c1)O2
inactive: outcome [1] | outcome [2] | outcome [3] | outcome [5] | outcome [7]

C[C@H](CO)N1C[C@H](C)[C@@H](CN(C)S(=O)(=O)c2ccccc2)OCCCC[C@H](C)Oc2ccc(NS(=O)(=O)c3ccc(Cl)cc3)cc2C1=O
inactive: outcome [1] | outcome [2] | outcome [3] | outcome [4] | outcome [5] | outcome [6]

C[C@@H]1CCCCO[C@@H](CN(C)S(=O)(=O)c2ccc(Cl)cc2)[C@H](C)CN([C@H](C)CO)C(=O)c2cc(NS(=O)(=O)c3ccc(Cl)cc3)ccc2O1
inactive: outcome [1] | outcome [2] | outcome [3] | outcome [5]

O=C(C[C@@H]1CC[C@@H]2[C@H](COC[C@@H](O)CN2C(=O)Nc2ccc(C(F)(F)F)cc2)O1)NC1Cc2ccccc2C1
inactive: outcome [1] | outcome [2] | outcome [3] | max activity [8] -24.5% | outcome [5] | outcome [7] | outcome [6]

Cc1ccc(-c2ccc([C@H]3[C@H](CO)N4CCCCN(S(=O)(=O)c5cccc(C)c5)C[C@@H]34)cc2)cc1
inactive: outcome [1] | outcome [2] | outcome [3] | outcome [5] | outcome [7]

Cc1ccc(S(=O)(=O)Nc2ccc3c(c2)C(=O)N([C@@H](C)CO)C[C@H](C)[C@@H](CN(C)C(=O)Nc2cccc4ccccc24)OCCCC[C@@H](C)O3)cc1
inactive: outcome [1] | outcome [2] | outcome [3] | outcome [4] | outcome [5] | outcome [7] | outcome [6]

C[C@@H]1CN([C@H](C)CO)C(=O)c2cc(NC(=O)Nc3ccc(F)cc3)ccc2O[C@@H](C)CCCCO[C@H]1CN(C)S(=O)(=O)c1ccccc1
inactive: outcome [1] | outcome [2] | outcome [3] | outcome [4] | outcome [5] | outcome [7] | outcome [6]

C[C@@H]1CN([C@@H](C)CO)C(=O)Cc2cc(NC(=O)Nc3ccccc3)ccc2O[C@H]1CN(C)Cc1ccc(Oc2ccccc2)cc1
inactive: outcome [1] | outcome [2] | outcome [3] | max activity [8] -64.8% | outcome [5] | outcome [7] | outcome [6]

C[C@H]1CCCCO[C@H](CN(C)Cc2ccc(Cl)c(Cl)c2)[C@@H](C)CN([C@@H](C)CO)C(=O)c2cc(NC(=O)Nc3ccc(C(F)(F)F)cc3)ccc2O1
inactive: outcome [1] | outcome [2] | outcome [3] | outcome [5] | outcome [7]

C[C@@H]1CCCCO[C@@H](CN(C)C(=O)Nc2ccc(C(F)(F)F)cc2)[C@H](C)CN([C@H](C)CO)C(=O)c2cc(NS(=O)(=O)c3cccs3)ccc2O1
inactive: outcome [1] | outcome [2] | outcome [3] | outcome [5]

C[C@H]1CCCCO[C@H](CN(C)C(=O)Nc2ccc(C(F)(F)F)cc2)[C@@H](C)CN([C@@H](C)CO)C(=O)c2cc(NC(=O)Nc3ccccc3)ccc2O1
inactive: outcome [1] | outcome [2] | outcome [3] | outcome [5]

C[C@@H]1CN([C@H](C)CO)C(=O)c2cc(NS(=O)(=O)c3ccc(Cl)cc3)ccc2O[C@@H](C)CCCCO[C@H]1CN(C)S(=O)(=O)c1ccc(Cl)cc1
inactive: outcome [1] | outcome [2] | outcome [3] | outcome [5]

COc1ccc2c3c(n(C)c2c1)[C@H](CO)N(Cc1ccccc1)CC31CCN(S(=O)(=O)c2ccc(C)cc2)CC1
inactive: outcome [1] | outcome [2] | outcome [3] | outcome [5]

Cc1ccc(S(=O)(=O)Nc2ccc3c(c2)C(=O)N([C@H](C)CO)C[C@@H](C)[C@@H](CN(C)CC2CCCCC2)OCCCC[C@@H](C)O3)cc1
inactive: outcome [1] | outcome [2] | outcome [3] | outcome [5]

CC(C)CC#Cc1ccc2c(c1)O[C@@H](CN(C)S(=O)(=O)c1ccc(F)cc1)[C@@H](C)CN([C@@H](C)CO)S2(=O)=O
inactive: outcome [1] | outcome [2] | outcome [3] | outcome [5] | outcome [7]

Cc1ccc(S(=O)(=O)N(C)C[C@H]2OCCCC[C@H](C)Oc3ccc(NS(=O)(=O)c4ccc(Cl)cc4)cc3C(=O)N([C@H](C)CO)C[C@@H]2C)cc1
inactive: outcome [1] | outcome [2] | outcome [3] | outcome [5] | outcome [7]

CC(C)CC#Cc1ccc2c(c1)O[C@@H](CN(C)Cc1ccncc1)[C@H](C)CN([C@H](C)CO)S2(=O)=O
inactive: outcome [1] | outcome [2] | outcome [3] | outcome [4] | outcome [7]

Nc1ccc(-c2nc3ccc(C(=O)O)cc3s2)cc1
inactive: outcome [1] | outcome [2] | outcome [9] | outcome [10]

C[C@@H]1CCCCO[C@H](CN(C)Cc2ccc(Cl)c(Cl)c2)[C@@H](C)CN([C@@H](C)CO)C(=O)c2cc(NS(=O)(=O)c3ccccc3)ccc2O1
inactive: outcome [1] | outcome [2] | outcome [5] | outcome [7] | outcome [6]

Cn1cnc(S(=O)(=O)N2C[C@@H]3N[C@H](C2)C3c2ccc(-c3ccccc3F)cc2)c1 (some centres undefined)
inactive: outcome [1] | outcome [2] | outcome [3] | outcome [7]

C[C@@H]1CCCCO[C@@H](CN(C)S(=O)(=O)c2ccccc2)[C@H](C)CN([C@H](C)CO)C(=O)c2cc(NC(=O)Nc3ccc(C(F)(F)F)cc3)ccc2O1
inactive: outcome [1] | outcome [2] | outcome [5] | outcome [7] | outcome [6]

C[C@H](CO)N1C[C@H](C)[C@H](CN(C)Cc2ccc3c(c2)OCO3)OCCCC[C@H](C)Oc2ccc(NC(=O)Nc3ccc(C(F)(F)F)cc3)cc2C1=O
inactive: outcome [1] | outcome [2] | outcome [4] | max activity [8] -20.3% [at 0.26 µM, stronger effect = lower value] | outcome [5] | outcome [7] | outcome [6]

C[C@H](CO)N1C[C@H](C)[C@@H](CN(C)Cc2ccc(C(F)(F)F)cc2)OCCCC[C@H](C)Oc2ccc(NS(=O)(=O)c3ccc(F)cc3)cc2C1=O
inactive: outcome [1] | outcome [2] | outcome [5] | outcome [6]

O=C(C[C@@H]1C[C@@H]2c3cc(NS(=O)(=O)c4ccc(F)cc4)ccc3O[C@@H]2[C@@H](CO)O1)NCc1ccc(Oc2ccccc2)cc1
inactive: outcome [1] | outcome [2] | outcome [4] | outcome [5]

N#C[C@@H]1[C@@H](c2ccc(C#Cc3ccccc3F)cc2)[C@H](CO)N1C(=O)C1CCCCC1
inactive: outcome [1] | outcome [2] | outcome [3] | outcome [7]

Cc1ccc(S(=O)(=O)Nc2ccc3c(c2)C(=O)N([C@H](C)CO)C[C@@H](C)[C@H](CN(C)Cc2ccc(C(F)(F)F)cc2)OCCCC[C@H](C)O3)cc1
inactive: outcome [1] | outcome [2] | outcome [5]

COc1ccc(S(=O)(=O)N(C)C[C@@H]2OCCCC[C@H](C)Oc3ccc(NS(=O)(=O)c4ccc(Cl)cc4)cc3C(=O)N([C@H](C)CO)C[C@@H]2C)cc1
inactive: outcome [1] | outcome [2] | outcome [4] | outcome [5] | outcome [7] | outcome [6]

COc1cccc(C#Cc2ccc([C@H]3[C@@H](CO)N(C(=O)c4ccccn4)[C@H]3C#N)cc2)c1
inactive: outcome [1] | outcome [2] | outcome [5] | outcome [7]

COc1ccc(NC(=O)N2CCCCN3[C@H](C2)[C@@H](c2ccc(C#Cc4ccccc4)cc2)[C@@H]3CO)cc1
inactive: outcome [1] | outcome [2] | outcome [4] | outcome [5] | outcome [7]

CCCCCCCCn1c2c(c(=N)c3c1CCC3)CCCC2
inactive: outcome [1] | AC35 [11] | outcome [12] | outcome [3]

C[C@H]1CCCCO[C@H](CN(C)S(=O)(=O)c2ccccc2)[C@@H](C)CN([C@@H](C)CO)C(=O)c2cc(NS(=O)(=O)c3ccc(Cl)cc3)ccc2O1
inactive: outcome [1] | outcome [2] | outcome [4] | outcome [5]

C[C@H](CO)N1C[C@H](C)[C@H](CN(C)Cc2ccc(C(=O)Nc3ccccc3N)cc2)Oc2ccc(N(C)C)cc2C1=O
inactive: outcome [1] | outcome [2] | outcome [3] | outcome [7]
